In test [1] the target is Short transient receptor potential channel 4 (Mus musculus) (UniProt Q9QUQ5). Put plainly: mouse TRPC4 channel inhibitors, dose response, cell-based, HEK293 TRPC4/mu-opioid, Fluo-4 calcium (AID 434942;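 active means primary screen inhibitor hit that blocks the TRPC4 channel at some tested dose, yielding a dose curve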).
Test [2] can be described thus: thallium flux activation in parental CHO cells, counter-screen for KCNQ1 potentiator project (AID 493006;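 active means duplicate-averaged activation above buffer control mean plus 5 SD of those controls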;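 on activation: fluorescence ratio of max minus min over baseline after K+ and Tl+ depolarization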). The settings on record: parental CHO-K1 cells, FluxOR thallium flux, at 10 µM; hits give high values. In general terms: A counterscreen serves to expose hits that act by an unwanted route or on another target.
Test [3] concerns the target Potassium voltage-gated channel subfamily KQT member 1 (Homo sapiens) (UniProt P51787). Kind of test: KCNQ1 potassium channel potentiators, confirmation, FluxOR thallium flux, CHO cells, duplicates (AID 493007;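 active means potentiation averaged over duplicate wells exceeding buffer-only control mean by more than 3 SD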;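 on outcome: cells depolarized by a potassium plus thallium sulfate stimulus after compound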;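 on potentiation: 0% = buffer-only wells and 100% = R-L3 activator control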). The settings on record: KCNQ1 cell line, FluxOR thallium flux fluorescence, at 10 µM; hits give high values, % of reference activator effect, buffer zero.
Test [4] addresses Potassium voltage-gated channel subfamily KQT member 2 (Rattus norvegicus) (UniProt O88943). Put plainly: rat KCNQ2 channel potentiation, selectivity assay for KCNQ1 potentiator project, KCNQ2-CHO-K1 cells (AID 493009;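 active means mean duplicate potentiation above the buffer control mean plus 5 SD of buffer wells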;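 further: assay conditions were tuned for KCNQ1 rather than KCNQ2 modulators; signal is max minus min fluorescence divided by baseline after thallium stimulus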). The settings on record: FluxOR thallium flux fluorescence, at 10 µM; hits give high values, scaled: buffer 0, activator control 100.
Test [5] deals with Potassium voltage-gated channel subfamily KQT member 1 (Homo sapiens) (UniProt P51787). Put plainly: KCNQ1 channel current potentiators, confirmation, orthogonal assay for KCNQ1 potentiator project, IonWorks patch clamp, KCNQ1-CHO cells (AID 493184;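 active means current rise at least 3 SD above the untreated control mean in each of two repeat wells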). The conditions noted are these: automated patch clamp current, at 10 µM; hits give high values.
For test [6], the target named is T1, Potassium voltage-gated channel subfamily E member 1 (Homo sapiens) + Potassium voltage-gated channel subfamily KQT member 1 (Homo sapiens) (UniProt P15382+P51787). Put plainly: KCNQ1/KCNE1 complex potentiators, confirmation, selectivity assay for KCNQ1 potentiator project, thallium flux, CHO-K1 KCNQ1/E1 cells (AID 493186;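 active means mean duplicate activation above the buffer control mean plus 5 SD of those controls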;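 further: 0% = assay buffer control and 100% = R-L3 activator control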). The settings on record: FluxOR thallium flux, at 10 µM; hits give high values.

Test [7] deals with Potassium voltage-gated channel subfamily KQT member 1 (Homo sapiens) (UniProt P51787). Put plainly: KCNQ1 potassium channel inhibitors, confirmation, cell-based, Tl flux, duplicate (AID 588353;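 active means primary screen active, with duplicate mean exceeding buffer control mean plus 3 SD of buffer wells, cut at about 28% in these data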;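 further: 0% = buffer control ratio and 100% = XE991 inhibitor control ratio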). The conditions noted are these: KCNQ1 cell line, FluxOR thallium flux fluorescence, at 10 µM, hits give high values.
Test [8] in a line: thallium flux effects in parental CHO cells, counter-screen for KCNQ1 inhibitor project, cell-based, Tl flux (AID 588366;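 active means mean of duplicate thallium-flux fluorescence ratios in parental host cells more than 5 SD below the buffer control mean, cut at about 0.38 in these data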;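 further: ratio is peak minus minimum fluorescence divided by baseline fluorescence; actives read low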). The conditions noted are these: parental CHO-K1, FluxOR thallium flux fluorescence ratio; at 10 µM; hits give low values; zero means no signal rise above baseline.
For test [9], the target named is Potassium voltage-gated channel subfamily KQT member 2 (Rattus norvegicus) (UniProt O88943). Kind of test: KCNQ2 channel inhibition, selectivity assay for KCNQ1 inhibitor project, cell-based (AID 651746;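 active means mean percent inhibition of the KCNQ2 thallium signal more than 5 SD above the buffer-only control wells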;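 further: 0% = buffer control wells and 100% = XE-991 inhibitor control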). The settings on record: KCNQ2 cells, FluxOR thallium flux fluorescence, at 10 µM; hits give high values.
The target of test [10] is T1, Potassium voltage-gated channel subfamily E member 1 (Homo sapiens) + Potassium voltage-gated channel subfamily KQT member 1 (Homo sapiens). Put plainly: KCNQ1/KCNE1 channel inhibition, selectivity assay for KCNQ1 inhibitor project, CHO-K1 cells, thallium flux, FluxOR (AID 652147;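 active means mean percent inhibition of duplicate wells above the buffer-only control mean plus 3 SD of those controls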). The settings on record: FluxOR thallium flux fluorescence, at 10 µM; hits give high values.

The target in test [11] is Short transient receptor potential channel 6 (Mus musculus) (UniProt Q61143). Kind of test: mouse TRPC6 channel activators, confirmation, HEK293 cells, membrane potential dye, duplicate (AID 488961). The conditions noted are these: HEK293-TRPC6 membrane potential dye fluorescence, FDSS, at 10 µM; hits give high values.
Test [12] is described as follows: parental HEK293 membrane potential modulation, confirmation, counter-screen for TRPC6 modulator project, cell-based (AID 488924;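 active means membrane potential signal moves up or down beyond 5 SD from buffer-only wells, on both duplicate plates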). The settings on record: parental HEK293, membrane potential dye fluorescence; at 10 µM.
Test [13] can be described thus: modulation of acetylcholine-evoked membrane potential, parental HEK293, confirmation, counter-screen for TRPC6 modulator project, cell-based, second counter-screen, membrane potential dye (AID 488926;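 active means membrane potential signal drops by more than 5 SD from the mean control signal, in both duplicate plates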;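 on inhibition: plate controls were acetylcholine ECmax control wells for no effect and buffer only wells for full effect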). The conditions noted are these: parental HEK293, membrane potential dye fluorescence, at 10 µM, after compound, maximal acetylcholine stimulation; hits give high values.

Test [14] has as its system Transient receptor potential cation channel subfamily C member 4 (mouse). Kind of test: TRPC4 modulation by TRPC6 hit compounds, confirmation, selectivity assay for TRPC6 modulator project, cell-based, HEK293 TRPC4/mu-opioid, membrane potential dye, mouse (AID 488927;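 active means membrane potential signal moved up or down beyond 5 SD of buffer control wells, in both duplicate plates, actives on both sides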;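 further: plate controls were assay buffer wells for no effect and DAMGO maximal-effect wells for full effect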). The settings on record: membrane potential fluorescence, at 10 µM.
The test system of test [15] is TRPC4 (transient receptor potential cation channel C4), mouse. Kind of test: TRPC4 inhibition by TRPC6 hit compounds, confirmation, selectivity assay for TRPC6 modulator project, cell-based, second screen, HEK293 TRPC4/mu-opioid, membrane potential dye (AID 488928;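 active means drop in membrane potential signal beyond 5 SD of the control wells in both duplicate plates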;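 further: TRPC4 counter screen for TRPC6 hits run under conditions tuned for TRPC6 not TRPC4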). The conditions noted are these: membrane potential dye fluorescence, at 10 µM, stimulated with maximal-effect DAMGO; hits give high values.

Experimental findings from PubChem BioAssay are described below.

Unmarked numbers belong to inactive results. For some assays here: Measured potencies and affinities stand elsewhere. This is one part of the list. Active and inactive are the calls of the source.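 How the source made its calls, unless noted: active means ratio signal rise beyond 5 SD above unstimulated control wells' mean, seen in both duplicate runs; inactive means the rest.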

Chain of Short transient receptor potential channel 4 (Mus musculus) (Q9QUQ5 whole entry, looked up): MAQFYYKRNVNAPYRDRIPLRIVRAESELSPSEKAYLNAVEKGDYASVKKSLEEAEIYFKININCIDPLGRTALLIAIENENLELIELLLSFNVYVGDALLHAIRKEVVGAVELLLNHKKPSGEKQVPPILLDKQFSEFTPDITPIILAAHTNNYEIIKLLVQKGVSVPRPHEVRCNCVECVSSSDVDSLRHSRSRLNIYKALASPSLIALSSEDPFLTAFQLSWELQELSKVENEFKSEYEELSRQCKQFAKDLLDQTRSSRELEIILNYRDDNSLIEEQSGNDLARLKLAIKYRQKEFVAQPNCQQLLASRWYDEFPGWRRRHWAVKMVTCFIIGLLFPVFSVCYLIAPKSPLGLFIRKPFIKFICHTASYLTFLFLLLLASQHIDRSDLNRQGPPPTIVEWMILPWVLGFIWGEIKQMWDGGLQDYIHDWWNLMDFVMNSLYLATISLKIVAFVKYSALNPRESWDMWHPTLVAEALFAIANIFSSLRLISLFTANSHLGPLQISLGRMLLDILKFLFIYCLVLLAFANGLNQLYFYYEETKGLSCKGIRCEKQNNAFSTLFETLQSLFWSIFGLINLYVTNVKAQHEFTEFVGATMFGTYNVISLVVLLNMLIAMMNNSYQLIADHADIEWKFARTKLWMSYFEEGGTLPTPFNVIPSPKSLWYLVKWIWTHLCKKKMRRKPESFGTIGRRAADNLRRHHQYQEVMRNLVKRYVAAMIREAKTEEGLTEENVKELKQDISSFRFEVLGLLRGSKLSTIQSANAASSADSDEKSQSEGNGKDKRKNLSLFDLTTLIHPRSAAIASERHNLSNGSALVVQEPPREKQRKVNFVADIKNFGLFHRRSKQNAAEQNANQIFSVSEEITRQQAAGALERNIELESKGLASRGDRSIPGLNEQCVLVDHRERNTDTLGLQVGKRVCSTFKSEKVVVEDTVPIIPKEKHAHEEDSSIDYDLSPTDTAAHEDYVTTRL
T1 sequence (P51787 whole entry, looked up): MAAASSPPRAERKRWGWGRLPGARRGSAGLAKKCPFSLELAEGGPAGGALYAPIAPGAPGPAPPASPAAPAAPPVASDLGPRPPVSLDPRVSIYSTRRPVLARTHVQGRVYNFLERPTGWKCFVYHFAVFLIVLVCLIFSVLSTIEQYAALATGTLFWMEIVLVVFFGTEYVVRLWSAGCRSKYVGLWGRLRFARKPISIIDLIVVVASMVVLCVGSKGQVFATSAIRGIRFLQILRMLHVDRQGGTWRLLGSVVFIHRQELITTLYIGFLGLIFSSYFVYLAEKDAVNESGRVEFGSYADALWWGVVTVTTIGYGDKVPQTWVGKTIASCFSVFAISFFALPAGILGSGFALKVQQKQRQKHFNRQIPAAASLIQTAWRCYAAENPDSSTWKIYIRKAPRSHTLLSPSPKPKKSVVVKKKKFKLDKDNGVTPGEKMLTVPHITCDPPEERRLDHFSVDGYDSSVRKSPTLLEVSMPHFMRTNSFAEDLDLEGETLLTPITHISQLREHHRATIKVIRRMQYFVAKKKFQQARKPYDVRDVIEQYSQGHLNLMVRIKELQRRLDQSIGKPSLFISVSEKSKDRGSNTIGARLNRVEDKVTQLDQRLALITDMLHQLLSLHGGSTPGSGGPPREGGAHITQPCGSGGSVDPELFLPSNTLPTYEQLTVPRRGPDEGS
Chain of Potassium voltage-gated channel subfamily KQT member 2 (Rattus norvegicus) (O88943 whole entry, looked up): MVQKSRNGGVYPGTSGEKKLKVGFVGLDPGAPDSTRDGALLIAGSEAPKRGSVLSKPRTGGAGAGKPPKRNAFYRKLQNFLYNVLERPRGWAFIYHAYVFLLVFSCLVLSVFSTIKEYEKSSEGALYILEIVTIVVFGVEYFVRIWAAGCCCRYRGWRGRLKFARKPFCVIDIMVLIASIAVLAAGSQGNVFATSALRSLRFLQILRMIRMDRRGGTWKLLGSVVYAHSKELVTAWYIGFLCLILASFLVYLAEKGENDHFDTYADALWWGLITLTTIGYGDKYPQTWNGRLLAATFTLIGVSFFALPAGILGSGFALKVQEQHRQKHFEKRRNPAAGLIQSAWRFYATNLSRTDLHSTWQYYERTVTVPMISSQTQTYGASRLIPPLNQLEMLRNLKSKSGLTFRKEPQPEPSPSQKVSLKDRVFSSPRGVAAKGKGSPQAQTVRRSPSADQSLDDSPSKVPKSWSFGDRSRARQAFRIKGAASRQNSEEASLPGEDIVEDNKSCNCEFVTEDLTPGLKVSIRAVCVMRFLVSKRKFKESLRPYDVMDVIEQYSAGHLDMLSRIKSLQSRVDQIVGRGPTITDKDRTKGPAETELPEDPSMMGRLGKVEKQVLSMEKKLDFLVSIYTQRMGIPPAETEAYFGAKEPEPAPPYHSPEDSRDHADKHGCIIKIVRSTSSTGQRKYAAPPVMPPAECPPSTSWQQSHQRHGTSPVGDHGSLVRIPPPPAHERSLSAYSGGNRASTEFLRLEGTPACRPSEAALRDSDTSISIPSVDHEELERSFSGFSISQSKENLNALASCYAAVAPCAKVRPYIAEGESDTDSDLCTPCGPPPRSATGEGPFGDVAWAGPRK
Chain of Short transient receptor potential channel 6 (Mus musculus) (Q61143 whole entry, looked up): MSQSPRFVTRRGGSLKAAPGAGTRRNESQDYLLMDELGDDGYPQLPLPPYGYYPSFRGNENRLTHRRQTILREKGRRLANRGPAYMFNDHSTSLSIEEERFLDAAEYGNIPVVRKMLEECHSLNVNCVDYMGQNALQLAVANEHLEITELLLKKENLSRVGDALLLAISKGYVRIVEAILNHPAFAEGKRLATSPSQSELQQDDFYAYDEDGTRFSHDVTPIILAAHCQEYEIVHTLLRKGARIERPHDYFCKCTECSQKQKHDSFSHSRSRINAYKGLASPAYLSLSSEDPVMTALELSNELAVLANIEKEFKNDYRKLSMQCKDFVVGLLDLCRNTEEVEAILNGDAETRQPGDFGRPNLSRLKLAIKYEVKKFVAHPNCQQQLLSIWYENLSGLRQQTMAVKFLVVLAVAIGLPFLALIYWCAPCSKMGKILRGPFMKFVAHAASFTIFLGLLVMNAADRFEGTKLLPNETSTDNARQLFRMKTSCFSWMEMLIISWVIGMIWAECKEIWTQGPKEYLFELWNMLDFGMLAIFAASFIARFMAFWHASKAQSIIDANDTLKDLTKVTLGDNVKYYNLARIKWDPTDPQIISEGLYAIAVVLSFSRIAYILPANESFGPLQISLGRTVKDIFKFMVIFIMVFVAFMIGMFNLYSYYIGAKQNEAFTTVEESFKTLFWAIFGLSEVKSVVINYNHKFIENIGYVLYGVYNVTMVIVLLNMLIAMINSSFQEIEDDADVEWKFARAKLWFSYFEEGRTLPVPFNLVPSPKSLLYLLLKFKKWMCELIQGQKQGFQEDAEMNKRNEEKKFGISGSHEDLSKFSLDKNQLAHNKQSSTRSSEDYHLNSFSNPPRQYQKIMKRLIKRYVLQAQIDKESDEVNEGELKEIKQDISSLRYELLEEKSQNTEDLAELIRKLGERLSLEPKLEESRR
Chain of Potassium voltage-gated channel subfamily KQT member 1 (Homo sapiens) (P51787 whole entry, looked up): as the sequence (P51787 whole entry, looked up) above

As for `Cc1cccc(C(=O)NNC(=S)NC(=O)c2cccs2)c1`, the result in [1] and in test [5] was inactive. Besides, the activation in [2] was 142% (active). Besides, the values for the potentiation in [3] and in test [4] were 91% (active) and 226% (active), respectively.

Turning to `COc1ccc(C(=O)NNC(=S)NC(=O)c2ccccc2)cc1`, the result in test [1], in [2] and in [5] was inactive. In addition, the potentiation in test [3] is 58.5% (active); in test [4], 166% (active). The activation in [6] is 20.5% (active).

Regarding `CC(Oc1ccc(Cl)cc1)C(=O)NNC(=S)NC(=O)c1ccco1` (stereo not drawn), the outcome in test [1], in [2] and in test [5] was inactive. Moreover, the potentiation was 50% (active) in test [3] and 170% (active) in test [4]. Besides, in test [6], the activation was 13.8% (active).

For `COC(=O)C1=NN(C(=O)c2ccc(C)cc2)C(O)(c2ccc(Cl)cc2)C1` (stereo not drawn), the result in [1] and in test [5] was inactive. Also, the activation in [2] is 602% (active). Further, the potentiation in test [3] is 280% (active).

Regarding `Cc1cc(NCc2ccccc2)nc2ccccc12`, the result in test [2], in test [3], in test [4] and in [5] was inactive.

Broadly, the inhibition is how much of the control response was suppressed. Take `CCCc1cc(=S)n2c([nH]c3ccccc32)c1C#N`: the inhibition in [7] is 80.5% (active); in [9] it was 91.3% (active). Moreover, in [8], the fluorescence ratio (Tl flux) was 0.394. The result in test [10] was inactive.

Turning to `COc1ccc(CC(=O)Nc2sc(Cc3ccccc3)c(C)c2C(N)=O)cc1`, the compound was called inactive in test [11].

With `CN(C)CCOC(=O)C(c1ccccc1)C1(O)CCCC1` (stereo not drawn), in [11], the call was inactive.

As for `CCOC(=O)c1c(NC(=O)COC(=O)Cc2c[nH]c3ccccc23)sc(C(=O)N(C)C)c1C`, in test [1], the result was inactive.

On to `Cn1c(O)c(/C=N/NC(=O)c2cc3ccccc3cc2O)c2ccccc21`, for which, in test [1], the outcome was inactive.

Take `Cn1c(=NC(=O)c2cnccn2)sc2ccccc21`: the compound was classed as inactive in test [11].

With `CC(C)(C)c1ccc(C(=O)NC(=S)NNC(=O)COc2ccccc2)cc1`, in [2], the activation was 186% (active). In addition, the potentiation in [3] is 59.5% (active); in [4] it was 208% (active). The result in [5] was inactive.

On to `COc1cc(/C=C2/SC(=S)N(Cc3ccccc3)C2=O)cc(Cl)c1O`, for which the outcome in test [1] was inactive.

As for `Cc1cc(Nc2ccc(N3CCOCC3)cc2)c2cccc(C)c2n1`, in test [11], the compound was called inactive.

Regarding `OCCC1CN(Cc2ccc3nsnc3c2)CCN1C1CCCC1` (stereo not drawn), the compound was classed as inactive in test [11].

For `CC(C)CCNc1nc(N2CCCC2)c2c(c1C#N)CCN(C)C2`, the call in test [11] was inactive.

As to `C=C(C)c1cccc(C(C)(C)NC(=O)NCCN(CC)CC)c1`, in test [11], the result was inactive.

Consider `CCCCc1cc(O)c(CCCC)c(O)c1`, for which, in test [1], the outcome was inactive.

`CC1CC(C)CN(C/C=C/c2ccccc2[N+](=O)[O-])C1` (stereo not drawn): in test [11], the compound was called inactive.

For `Cc1cc(OCCNCCO)cc(C)c1Cl`, the outcome in test [1] was inactive.

Turning to `Cn1c(=O)n(C)c2cc(C(=O)Nc3ccc4c(c3)OCO4)ccc21`, the outcome in [11] was inactive.

`CCCCCCCCCCOC(=O)C[N+](C)(C)CC1CCCCC1O` (stereo not drawn): the outcome in [11] was inactive.

For the compound `CCN(CC)CCn1c2ccc(Cl)cc2c2nc(C)sc21`, the outcome in [11] was inactive.

Take `COc1ccc(N/C(C)=C2/C(=O)C(=O)N(CCO)C2c2ccc(Br)cc2)cc1` (stereo not drawn): the result in test [1] was inactive.

Turning to `CCN(CC)c1ccc2cc(C(N)=O)/c(=N\NC(=O)c3ccncc3)oc2c1`, the call in test [11] was inactive.

For the compound `CCCCCOc1ccc(CSC2=NCCN2)cc1[N+](=O)[O-]`, the outcome in [11] was inactive.

On to `CCOC(=O)N1CCN(C(=O)c2ccc3c(c2)N(Cc2ccc(C)cc2)CCS3)CC1`, for which the call in test [11] was inactive.

For `O=C1c2ccccc2C(=O)c2c1cccc2N1CCN(Cc2ccccc2)CC1`, the result in test [11] was inactive.

Consider `COc1ccc(CNC(=O)c2cc3c(=O)n4ccccc4nc3n(CC3CCCO3)c2=N)cc1` (stereo not drawn), for which the compound was called inactive in [11], in test [2], in test [3], in test [4] and in test [5].

Turning to `COc1ccccc1C1SCCN1C(=O)c1ccc([N+](=O)[O-])cc1` (stereo not drawn), in test [11], the compound was classed as inactive.

For the compound `CN(C)c1ccc(C2N(C)C(=O)c3ccccc3N2C)cc1` (stereo not drawn), the compound was classed as inactive in [11].

As to `Clc1ccc(-n2nnnc2-c2cnc(-c3ccccn3)nc2-c2cccs2)cc1`, the membrane potential signal change in [12] is 133% (active). For the same compound, the outcome in test [13] and in [15] was inactive. Further, the percent change from control (negative = decrease, positive = increase) in [14] was 19.5% (active).

In the case of `CN(C)CCCOc1cccc(Cl)c1`, the result in [1] was inactive.

In the case of `COc1ccccc1OCCNCC(O)COc1cccc2[nH]c3ccccc3c12` (stereo not drawn), in test [11], the call was inactive.

Take `O=C(NNS(=O)(=O)c1ccc(Cl)cc1)C1CCN(Cc2ccccc2)CC1`: in test [11], the outcome was inactive.

With `CC(C)c1ccc(OCC(O)Cn2cnc3ccccc32)cc1` (stereo not drawn), the call in [11] was inactive.

Regarding `c1ccc(C2c3[nH]c4ccccc4c3CCN2Cc2cccn2-c2cccnc2)nc1` (stereo not drawn), in test [11], the compound was called inactive.

Consider `Cc1cccc(NC(=S)NCCN(C2CCCCC2)C2CCCC2)c1`, for which, in test [12], the membrane potential signal change is 129% (active). The result in test [13] was inactive. Moreover, the percent change from control (negative = decrease, positive = increase) in test [14] was 24.5% (active). Further, the inhibition in test [15] is 68.5% (active).

For the compound `CC(C)C(c1nnnn1CCc1ccccc1)N1CCN(C(=O)c2ccco2)CC1` (stereo not drawn), the membrane potential signal change in test [12] is 153% (active). Moreover, the inhibition in test [13] is 85.5% (active). The percent change from control (negative = decrease, positive = increase) in [14] was 27.5% (active). Also, in test [15], the compound was called inactive.

Turning to `CN1CCN(c2ccc([N+](=O)[O-])c(Sc3nc4ccccc4[nH]3)c2)CC1`, the membrane potential signal change in [12] was -66.5% (active). The result in test [13] and in test [11] was inactive. Moreover, the percent change from control (negative = decrease, positive = increase) in [14] is -14.5% (active). The inhibition in test [15] is 58.5% (active).
